{"source": "PubChem BioAssay AID463190", "about": "(Sanford-Burnham Center for Chemical Genomics, 2010)", "note": "The whole screen tested about 330,000 compounds, of which about 7,300 (2.2%) were called active.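 The calls were made as follows: active = inhibition of at least 40%; inactive = the rest.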 The entries come from a sample that favours actives as a whole."}
{"assay": "growth inhibitors of tim10-1 mutant yeast, primary screen, luminescence, uHTS (AID 463190);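 also: mutant grown at 25 °C; 0% = DMSO wells with yeast and 100% = wells holding no yeast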", "conditions": "S. cerevisiae tim10-1 ts strain growth, BacTiter-Glo, 24 h; at 20 µM; stronger effect = higher value"}
{"smiles": "CCC1=[N+]([O-])C(C)(/C(C)=N\\O)N(O)C1(C)C", "note": "(stereo not drawn)", "inhibition": "9.85% (inactive)"}
{"smiles": "CSc1ccc(CN2C(=O)NC3(CCCCCC3)C2=O)cc1", "inhibition": "23.7% (inactive)"}
{"smiles": "CCCNC(=O)CCn1cc(-c2ccc(OC)cc2)nc1CCN", "inhibition": "-4.9% (inactive)"}
{"smiles": "O=C(O)c1n[nH]nc1-c1ccccc1", "inhibition": "-4.76% (inactive)"}
{"smiles": "COc1ccc(/C=C(\\C#N)C(=O)OCC(=O)N(C)C2CCS(=O)(=O)C2)cc1", "note": "(stereo not drawn)", "inhibition": "-4.56% (inactive)"}
{"smiles": "CCOC(=O)N1CCN(C(=O)c2cc3c(-c4ccc(Cl)cc4)nn(C)c3s2)CC1", "inhibition": "40.4% (active)"}
{"smiles": "OCCCNC(c1ccccc1)c1ccc(O)cc1", "note": "(stereo not drawn)", "inhibition": "-5.16% (inactive)"}
{"smiles": "CCc1ccc(S(=O)(=O)Nc2ccc(C)c(NS(C)(=O)=O)c2)cc1", "inhibition": "-0.664% (inactive)"}
{"smiles": "CCc1nn(CCCC(=O)NCc2ccc(C)cc2)c(=O)c2cc3occc3n12", "inhibition": "31.1% (inactive)"}
{"smiles": "CCOC(=O)c1[nH]c2c(c1-c1ccccc1)C(=O)CC(c1ccc(Cl)cc1)C2", "note": "(stereo not drawn)", "inhibition": "11.7% (inactive)"}
{"smiles": "CNC(=O)N1c2ccccc2C=Cc2ccccc21", "inhibition": "-1.34% (inactive)"}
{"smiles": "CCc1nccn1S(=O)(=O)c1cccc([N+](=O)[O-])c1", "inhibition": "-8.99% (inactive)"}
{"smiles": "CCC1(CC)Cc2ccccc2-c2nc(CCl)[nH]c(=O)c21", "inhibition": "27.6% (inactive)"}
{"smiles": "CC1CCC2(CC1)NC(=O)N(CC(=O)c1ccc3c(c1)OCO3)C2=O", "note": "(stereo not drawn)", "inhibition": "-17.1% (inactive)"}
{"smiles": "CC(=O)Nc1ccc(/C=C/C(=O)c2ccccc2)cc1", "inhibition": "51.4% (active)"}
{"smiles": "C=CCCC(=O)Nc1nc(C)c(-c2csc(Nc3ccc(Cl)cc3)n2)s1", "inhibition": "41.2% (active)"}
{"smiles": "NC(=O)NC(CC(=O)NNC(=O)c1ccccn1)c1ccc(Cl)cc1", "note": "(stereo not drawn)", "inhibition": "8.52% (inactive)"}
{"smiles": "CCC(C)Cn1c(O)cc2nn(-c3nc4ccccc4s3)c(=O)c-2c1C", "note": "(stereo not drawn)", "inhibition": "0.194% (inactive)"}
{"smiles": "CN(C(=O)CSc1nnc(C2CC2)n1C)C1CCCc2ccccc21", "note": "(stereo not drawn)", "inhibition": "-15.4% (inactive)"}
{"smiles": "CC(=O)Nc1ccccc1OC(=O)N1CCOCC1", "inhibition": "-3.71% (inactive)"}
{"smiles": "O=C(Nc1ccc(Cl)c(Cl)c1)c1ccccc1NC(=O)C1CC=CCC1C(=O)O", "note": "(stereo not drawn)", "inhibition": "14.6% (inactive)"}
{"smiles": "Cc1[nH]n(C(N)=S)c(=O)c1N=Nc1ccc(Cl)cc1Cl", "inhibition": "47.4% (active)"}
{"smiles": "COc1cc(/C=C/C2=CC(C)(C)NC(=S)N2)cc(OC)c1OC", "inhibition": "16.4% (inactive)"}
{"smiles": "COc1cccc(C(=O)Oc2cc(C)[nH]c(=O)c2[N+](=O)[O-])c1", "inhibition": "-4.85% (inactive)"}
{"smiles": "COc1ccc(/C=C2/C(=O)N(c3ccccc3)N=C2C)c(OC)c1", "inhibition": "28.4% (inactive)"}
{"smiles": "N#CCc1ccc(OC(=O)c2cccnc2)cc1", "inhibition": "19.6% (inactive)"}
{"smiles": "COc1ccccc1CCNC(=O)c1c(C)nn(CC(C)C)c1Cl", "inhibition": "16.6% (inactive)"}
{"smiles": "COc1ccc(CCNCc2c(-c3ccccc3)n(C)c3ccccc23)cc1", "inhibition": "40.2% (active)"}
